Inconclusive results are not listed. A call without a number means that no potency is given here. Activity calls are given as the source filed them. The call rests on the fitted dose curve; in most records, active means well fitted inhibition curve with a large enough effect; inconclusive means small, poorly fitted or top-dose-only effect; inactive means no such curve, though single readings can be large or run the other way.
The compounds below were run against Tumor susceptibility gene 101 protein (Homo sapiens) (UniProt Q99816) (assay: qHTS Assay for Iinhibitors of HIV-1 Budding by Blocking the Interaction of PTAP/TSG101: Hit Validation in TR assay). Conditions: Tsg101 binding domain + Texas Red-labeled PTAP peptide, fluorescence polarization, 20 min; series mostly up to 57.5 µM.
Chain of Tumor susceptibility gene 101 protein (Homo sapiens) (Q99816 whole entry, looked up, the tested form may be a part): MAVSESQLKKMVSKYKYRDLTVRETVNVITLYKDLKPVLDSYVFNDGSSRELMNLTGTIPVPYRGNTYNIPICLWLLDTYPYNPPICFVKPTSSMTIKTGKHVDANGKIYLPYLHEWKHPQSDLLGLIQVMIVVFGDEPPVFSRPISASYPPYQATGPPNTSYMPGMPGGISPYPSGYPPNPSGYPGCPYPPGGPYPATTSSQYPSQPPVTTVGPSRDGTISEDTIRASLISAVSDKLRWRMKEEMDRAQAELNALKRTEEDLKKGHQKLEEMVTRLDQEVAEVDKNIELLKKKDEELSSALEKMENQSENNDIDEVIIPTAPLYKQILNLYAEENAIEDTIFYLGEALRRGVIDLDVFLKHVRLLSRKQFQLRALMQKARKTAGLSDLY
In short: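 Texas Red-PTAP peptide (50 nM) binding to Tsg101 binding domain (10 uM), both final, in pH 7.5 HEPES buffer, read as polarization after 20 min at room temperature; compounds pinned before peptide addition.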
Potency means the concentration at half of the fitted maximal effect.

Row | SMILES | Potency
1 | COc1ncnc2c1NC1=C(S2)C(=NCCC(=O)O)CC(C)(C)C1 | inactive
2 | CC1=Nc2ccccc2/C1=C\c1nc(-c2ccc(F)cc2)oc1O | inactive
3 | CN1CC=C2C(C#N)=C(N)C(C#N)(C#N)C(Cc3ccccc3)C2C1 (centres undefined) | inactive
4 | O=[N+]([O-])c1ccc(Sc2cccc[n+]2[O-])c2nonc12 | inactive
5 | Cc1nn(-c2ccccc2)c(N2CCCC2)c1/C=C1\N=C(c2ccc(F)cc2)OC1=O | inactive
6 | CCOc1ccc(S(=O)(=O)N2CCc3cc(OC)c(OC)cc3C2)cc1 | inactive
7 | C=CCOc1ccc(C2OC34CCCCC3C(C#N)(C#N)C2(C#N)C(=N)O4)cc1 (centres undefined) | inactive
8 | COc1ncnc2c1N=C1CC(C)(C)CC(N)=C1S2 | inactive
9 | COc1ccccc1Nc1nc2ccc(C)cc2cc1C#N | inactive
10 | CC(OC(=O)c1c2c(nc3ccccc13)/C(=C\c1ccc3c(c1)OCO3)CCC2)C(=O)Nc1ccc(S(N)(=O)=O)cc1 (centres undefined) | inactive
11 | O=C1CCCC2=C1Sc1ccc(Cl)cc1N2 | inactive
12 | Cn1cc(/C=C2\SC(=S)N(NC(=O)c3cccc(Cl)c3)C2=O)c2ccccc21 | inactive
13 | COC(=O)C[C@H]1c2cc(F)ccc2S(=O)(=O)N1c1ccccc1 | inactive
14 | C/C(N)=C(/C#N)C(=O)CSc1ncnc2ccccc12 | inactive
15 | CC(=O)Nc1ccc(N2C(=O)c3cccc4c(O)ccc(c34)C2=O)cc1 | inactive
16 | Cc1nc2nc(-c3cccs3)cn2nc1C | inactive
17 | CN1CCc2c(sc(NC(=O)CSc3ccc(F)cc3)c2-c2nc3ccccc3s2)C1 | inactive
18 | O=[N+]([O-])c1ccc(-c2ccc(/C=N/Nc3nc(N4CCCC4)nc(N4CCCC4)n3)o2)cc1 | inactive
19 | CSCC(C)N1CCC(n2nccc2NC(=O)CCCc2ccccc2)CC1 (centres undefined) | inactive
20 | COCCN(CCOC)Cc1c(O)ccc2c1O/C(=C\c1ccco1)C2=O | inactive

Row | SMILES | Potency
21 | COc1ccc(Nc2nc(-c3cccnc3)nc3ccccc23)cn1 | inactive
22 | O=c1cc2oc3cc(O)c(O)cc3c(-c3ccccc3O)c-2cc1O | 16.3 µM (active)
23 | CCCCCCCCOc1ccc(C2OC34CCCCC3C(C#N)(C#N)C2(C#N)C(=N)O4)cc1 (centres undefined) | inactive
24 | Nc1cnccc1C(=O)O | inactive
25 | Nc1c(C(=O)Nc2ccccc2F)sc2nc(Cc3ccccc3)cc(C(F)(F)F)c12 | inactive
26 | O=C(/C=C/c1ccc(Cl)cc1Cl)c1nc2ccccc2[nH]1 | inactive
27 | CSc1ccc(C2C(C(=O)c3ccco3)=C(O)C(=O)N2c2nnc(SC)s2)cc1 (centres undefined) | inactive
28 | CC[C@@]1(C(=O)OC)N[C@H](CN(C)C(=O)c2ccc(C)cc2)[C@@H]2C(=O)N(Cc3ccccc3)C(=O)[C@@H]21 | inactive
29 | Cc1c(C(=O)Nc2cccc(C(F)(F)F)c2)sc2nc3n(c(=O)c12)CCCC3 | inactive
30 | Oc1c(C=Nc2ccccc2)sc2ccccc12 | 36.6 µM (active)
31 | Oc1[nH]c2ccc(Br)cc2c1N=Nc1ccc(F)cc1 | inactive
32 | Cc1nc2ccccc2n2c(O)c(CC(=O)O)cc12 | inactive
33 | COc1ccc(C2=CC(c3ccco3)n3ncnc3N2)cc1 (centres undefined) | inactive
34 | Cn1c(/C(C#N)=C/c2ccc(-c3ccc(S(N)(=O)=O)cc3)o2)nc2ccccc21 | inactive
35 | CC(C)(C)C(=O)c1sc2nc(-c3cccs3)cc(C(F)(F)F)c2c1N | inactive
36 | Brc1ccc(C2=CC(c3cccs3)n3ncnc3N2)cc1 (centres undefined) | inactive
37 | Oc1ccc2nnc3c(Br)cnn3c2c1 | inactive
38 | CC(C)CSC1=NSC2=NC(=O)/C(=C\c3coc4ccccc4c3=O)C(=N)N12 | inactive
39 | C=CCn1c(=O)/c(=C/c2ccc(C)o2)s/c1=C(/C#N)C(=O)c1ccccc1 | inactive

Source: PubChem BioAssay AID651599 (National Center for Advancing Translational Sciences (NCATS), 2012)
